Pf growth 48h: inhibits P. falciparum growth in the first generation, 48 h; P. falciparum luciferase growth in erythrocytes, 48 h; Potency, µM (top dose mostly 28.7 µM), for inactives: top-dose activity change, negative = inhibition, usual class: inhibitors; 310,000 tested, 5.9% active; further: on the % scale 0 is the no-effect control and ±100 the full control effect
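Luciferase-expressing parasites in RBCs, 2% Hct / 0.1% parasitemia final; RPMI 1640 + 0.5% Albumax; 37 C, 5% CO2, one generation; luminescence read-out, lower signal = inhibition.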
AMA1-RON2 inh: disrupts binding of P. falciparum AMA1 to RON2 | AID 720542 | 360,000 tested, 0.2% active | AlphaScreen AMA1-biotinylated RON2 peptide binding | Potency, µM (titrated, usually from 58.2 µM), inactives show at the top dose activity change, negative = inhibition, usual class: inhibitors;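 further: 0% = vehicle wells and -100% = peptide control; nearly all actives have a fitted effect of over 45% in size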
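AMA1 (3D7) with his tag at 25 nM final met compounds first, then biotinylated RON2 peptide at 25 nM; detection used donor plus acceptor beads, 10 µg/mL apiece, read by AlphaScreen after 30 min at room temperature.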
Pf growth 96h: P. falciparum growth inhibition at 96 hour, primary screen for plastid delayed-death inhibitors; P. falciparum luciferase reporter growth, 96 h; Potency, µM (series often up to 28.7 µM), for inactives: at the highest dose activity change, negative = inhibition, hits mostly inhibitors; AID 504834; 320,000 tested, 6.9% active; further: on the % scale 0 is the no-effect control and ±100 the full control effect
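Two-generation exposure (96 h) targets delayed-death phenotype. Reporter parasites carrying integrated firefly luciferase, in red cells at 2% hematocrit and 0.05% parasitemia final, kept at 37 C, 5% CO2; luminescence loss indicates inhibition.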
SARS PLpro yeast: blocks SARS-CoV papain-like protease in a yeast assay; Potency, µM (doses to about 32.9 µM), for inactives: at the highest dose activity, positive = growth rescue, most hits filed as activators; S. cerevisiae expressing SARS-CoV PLpro, growth rescue; 330,000 tested, 0.19% active; calls by dose curve; further: 0% is about no effect; nearly all actives have a fitted effect of over 55% in size
An asterisk follows results filed as active; ? = inconclusive; . = no result shown; ! = not active in a repeat; [ ] = dose if it differs, or a comment. This is a sample that favours compounds with a hit; in the whole collection about 9.4% have one here. Unless noted, the call rests on the fitted dose curve; in most records, active means well fitted curve in the direction sought with a large enough effect; inconclusive means small, poorly fitted or top-dose-only effect, or another doubt; inactive means no such curve, though single readings can be large; an effect the other way counts as inactive or inconclusive. Potency means the concentration at half of the fitted maximal effect.

SMILES	Pf growth 48h	AMA1-RON2 inh	Pf growth 96h	SARS PLpro yeast
COc1ccc(CN(C(=O)c2snc(C(N)=O)c2N)C(C(=O)NC2CCCC2)c2cc(OC)ccc2OC)cc1 (stereo unspecified)	10µM*	-4%	2.1µM*	-10%
C#CCOCCOCCOCCNc1nc(N2CCN(C(=O)C([C@@H](C)O)n3cc([C@@H](N)CCCCN)nn3)CC2)nc(N2CCN(C(=O)[C@H](CC(N)=O)n3cc([C@@H](N)C(C)C)nn3)CC2)n1 (stereo partly specified)	.	-3%	.	-2%
COC(=O)CCCCC(=O)OC	38%	12%	61%	1%
COC(=O)[C@H](CCSC)NC(=O)NCCc1ccccc1F	22%	3%	.	-1%
CC(=O)Nc1ccc(C(=O)NNC(=O)CCc2ccccc2)cc1	-3%	1%	51%	2%
O=C(NC1CCSc2ccccc21)c1cccc(Cl)c1 (stereo unspecified)	?	-8%	15µM*	-4%
CCOc1ccc(NC(=O)CSc2nc3c(c(=O)n2C)SC(C)C3)cc1 (stereo unspecified)	13µM*	-5%	7.4µM*	-12%
O=C1c2ccccc2NC(c2cccc(F)c2)N1Cc1ccco1 (stereo unspecified)	-18%	0%	?	-2%
Cc1cc(Oc2cnn(C(C)(C)C)c(=O)c2Cl)cc(C(C)C)c1	12µM*	6%	8.3µM*	-67%
COc1ccc(C(C(=O)NC2CCCC2)N(C(=O)Cc2cccs2)C2CC2)cc1OC (stereo unspecified)	-15%	9%	0%	-1%
COCCN(C(=O)CCl)C(C(=O)NC1CCCCC1)c1ccccc1C (stereo unspecified)	10µM*	8%	8.3µM*	-10%
COc1cc(/C=C(/C#N)c2ccccc2)ccc1Oc1ccc([N+](=O)[O-])cn1	4.7µM*	-3%	0.93µM*	-3%
COc1ccc(NC(=S)c2ccncc2)cc1	14%	-20%	10µM*	-15%
CC(C)(C)c1csc(Sc2ccc([N+](=O)[O-])cn2)n1	13µM*	-19%	?	1%
CCC1(OC(=O)CN)C(=O)OCc2c1cc1n(c2=O)Cc2cc3ccccc3nc2-1 (stereo unspecified)	1.7µM*	-3%	0.93µM*	-4%
CCCCN1C(=O)C2ON(c3ccccc3C)C(c3ccco3)C2C1=O (stereo unspecified)	13µM*	-7%	85%	-16%
COc1ccc(-c2nc(N)nc(C(F)(F)F)c2-c2csc(C)n2)c(O)c1	-17%	5%	-15%	0%
O=c1oc2cc(O)ccc2cc1-c1nc2c(s1)CCc1ccccc1-2	-8%	18%[11.6 µM]	9.3µM*	1%
O=C(Nc1nc(-c2ccccn2)cs1)c1cc(Cl)ccc1[N+](=O)[O-]	13µM*	-5%	2.3µM*	-5%
Cc1cc(Cl)n2c(nc3ccccc32)c1C#N	8.3µM*	10%	?	-34%
CCN(CC)CCC(c1ccc(N(C)C)cc1)c1c(OC)cc(OC)c2ccc(=O)oc12 (stereo unspecified)	12µM*	?	?	0%
COc1cc(CN2CC(=O)N(c3cccc(Cl)c3C)C2=S)cc(OC)c1OC	2.6µM*	-10%	0%	-5%
Cc1cnc(C(=O)Nc2cccc3cccnc23)cn1	0.37µM*	113%	4%	16%
COc1cc2nc(CN3CCN(S(=O)(=O)c4ccccc4)CC3)[nH]c(=O)c2cc1OC	?	9%	?	-1%
Cc1cc(NC(=O)c2ccccc2)ccc1NC(=O)Cc1ccccc1	-12%	-5%	4.1µM*	0%
SMILES	Pf growth 48h	AMA1-RON2 inh	Pf growth 96h	SARS PLpro yeast
NC(=O)CCCn1c(C(=O)c2ccc(Cl)cc2)c2ccc(C(F)(F)F)cc2[n+]1[O-]	?	-5%	?	0%
C(=N\Nc1nc2ccccc2[nH]1)/c1cccc2nccnc12	?	17%	?	1%
Cc1c(NC(=O)CN2CC(C)OC(C)C2)c(=O)n(-c2ccccc2)n1C (stereo unspecified)	9%	39%	-19%	4%
CCC(C)Nc1nc2c(c(=O)n(C)c(=O)n2C)n1Cc1ccc(Cl)cc1 (stereo unspecified)	?	9%	6.6µM*	5%
COc1ccc2c(C)c(Cc3ccccc3)c(=O)oc2c1OC	12µM*	8%	9%	-3%
CCCCCNCc1ccc(Br)cc1	-20%	-2%	101%	4%
CCN1C(=O)CC(SC2CC(=O)N(CC)C2=O)C1=O (stereo unspecified)	.	6%	.	.
CC(C)c1ccc(/C=C/C(=O)NCCCc2ccccc2)cc1	-2%	-6%	46%	-52%
COCCCNC(=O)c1ccc2c(c1)CCN2S(C)(=O)=O	-1%	3%	16%	.
CC(CCc1ccccc1)NC(=O)CSc1cccc[n+]1[O-] (stereo unspecified)	2%	-11%	6%	0%
CCOC(=O)C1CCN(Cc2ccc(OC)c(C)c2OC)CC1	23%	-8%	?	1%
CCOC(=O)CN(C(=O)COc1nc(C)cc(C)c1C#N)c1cccc(Cl)c1	?	-28%	?	-1%
CCOc1ccc(-c2n[nH]c(C)c2Oc2ccc(OC)cc2)c(O)c1	13µM*	83%	.	-2%
Cc1ccc(/C(=C\CN2CCCC2)c2ccccn2)cc1	-19%	3%	13µM*!	-2%
COC(=O)C1=C(C)N(c2cc(C)cc(C)c2)/C(=C/c2ccco2)C1=O	8.3µM*	0%	5%	-3%
COc1cc(NC(=O)CSc2nc3ccccc3n2-c2ccccc2)c(C)cc1[N+](=O)[O-]	12µM*	-23%	?	13%
CC1=C(C(=O)OCc2ccccc2)C(c2cccc([N+](=O)[O-])c2)NC(=O)N1CCCCCC(=O)O (stereo unspecified)	?	7%	10µM*	11%
CCN1CCN(C(c2cccs2)C(C)NC(=O)c2ccccc2)CC1 (stereo unspecified)	-9%	4%	8%	8%
COc1ccccc1N(Cc1ccccc1)S(=O)(=O)c1cccc(C(=O)Nc2ncccc2C)c1	12µM*	46%	?	-1%
CCOC(=O)c1c(-c2ccc(C)o2)csc1NC(=O)CN1CCN(CC)CC1	8%	1%	-12%	4%
O=C1NC(=Nc2ccccc2)SC1Cc1ccccc1 (stereo unspecified)	69%	1%	-3%	1%
Cc1cc(NC(=O)CSc2nnc(CNC(=O)c3ccccc3)o2)no1	150%	28%	-5%	4%
CCCCNc1nc(N(C)c2ccccc2)nc(-n2ccnc2)n1	17µM*	-12%	0%	-23%
Cc1ccc(Nc2nc(N)nc(CN3CCN(C(=O)c4ccco4)CC3)n2)cc1Cl	?	15%	7.4µM*	1%
COc1cccc(CNc2nc3ccccc3n2CCN2CCCCC2)c1	?	1%	.	-5%
SMILES	Pf growth 48h	AMA1-RON2 inh	Pf growth 96h	SARS PLpro yeast
COCCNc1nc2cc(-c3ccccc3C)sc2c(=O)n1C	.	-3%	.	.
CCNc1ccc(C(=O)OCC(=O)NCCN2C(=O)CSC2=O)cc1[N+](=O)[O-]	29%	0%	-14%	0%
COCCCN1C(=O)c2[nH]nc(-c3ccccc3O)c2C1c1ccc(Cl)cc1 (stereo unspecified)	?	15%	?	-3%
CSc1n[nH]c(-c2sccc2OCc2ccc(C)cc2)n1	?	-5%	4.1µM*	-2%
Nc1cc(Cl)cc2c1-c1ccc(Cl)cc1C2O (stereo unspecified)	.	-2%	.	.
O=C(O)c1ccc2c(c1)C(=O)N([C@H](Cc1ccc(F)cc1)C(=O)O)C2=O	?	.	19%	3%
CC(/C=N/NC(=O)c1cc(-c2cccnc2)nc2c1c(C)nn2-c1ccccc1)=C\c1ccccc1	?	4%	2.9µM*	0%
